In the OligoGym collection:

Target: TMEM90B
Assay: pooled miR-30 sensor sort-seq; sequence = guide strand
Settings: shRNA
Note: reference of the scale not given here.

| Sequence | sensor-assay potency score (higher = more potent) |
| --- | --- |
| TATTTCTCAGCATTCATCTGGT | 0.677 |
| TCACTCTCTGTGTCGCTTGAGT | -1.01 |
| TTGAGTAGTCGCTCTCCAGCTC | -0.0875 |
| TCGATGAAGGTGGTCTCGCAGC | -1.08 |
| TTGTATATTGCTAATGCGGTGG | -0.114 |
| ATCATTTGTACTGTACAGCATC | -1.17 |
| TTATTTCTCAGCATTCATCTGG | 0.827 |
| TTTCTCAGCATTCATCTGGTAA | -0.53 |
| TTAATTAAACCATTCCTCTTGC | 0.249 |
| TGTGTCGCTTGAGTAGTCGCTC | 0.302 |
| TTCATCTGGTAACTTAAGCAGC | -0.817 |
| TAGAGGATGATGTTGGGCCGGT | -0.523 |

Target: TMOD3
Assay: as above
Settings: shRNA

| Sequence | sensor-assay potency score (higher = more potent) |
| --- | --- |
| TAGTTCTCTTCAAACTCTCTTC | -0.63 |
| TTTTCTTCTGTAAAAGTCTGTA | -0.198 |
| TTATATTACAGAACTTTGTATT | -0.879 |
| TTCAACAAGATGAGCATCGTTT | -0.31 |
| TATAGCATTAGCTGCTCTGGTT | -0.335 |
| TTTTTGTTATAGCATTAGCTGC | -1.37 |
| TTACAGAACTTTGTATTCGTTA | 0.0652 |
| TTACAATTTGATAACAACTAAA | -1.42 |
| TAACGCATCAATCAGTGCCAGA | -1.33 |
| TAGGGCACATAGTCTTCCCTGT | -0.185 |
| TTTCATTATCTCTTAACGCATC | -0.758 |
| TTTTTCTTCTGTAAAAGTCTGT | 0.6 |

Target: TNFAIP2
Assay: as above
Settings: shRNA

| Sequence | sensor-assay potency score (higher = more potent) |
| --- | --- |
| TATCAAACACGCTAACTCCTAC | -0.68 |
| TTCTGCTCCATGGACATCCGGA | -0.115 |
| TATCGTTTACAAAGAGTCCTTG | -0.0149 |
| TAGCTCCAGAGCTCGGTCCATC | -1.52 |
| TATCTGTGAGCCCAAGTCCAGC | -1.63 |
| TTGGCAATAACATTGGCCCTGT | -0.0405 |
| TCAATCTTGATGGCACTGGGGT | -0.553 |
| TCAACATACATACAAAAGCAGT | -1.49 |
| TTCTGTCTTCCATTCCACCATT | -1.13 |
| TCGGACATGTAAACAAACCAAG | -1.46 |
| TTTCTCTTCCAGTTCTGTCTTC | -0.182 |
| TAATTCGTCAGCTGCTTGCCTC | -0.825 |
